Measured values: PubChem BioAssay

These compounds were tested against Torsin-1A-interacting protein 2 (Homo sapiens) (UniProt Q8NFQ8) (assay: LULL1 binders on small-molecule microarray, primary screen, cell lysate, human LULL1 lysate, 635/667 nm fluorescence (AID 1092;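 further: probe is lysate of COS7 cells overexpressing human LULL1; score merges per-feature 667 nm fluorescence with signal-to-noise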)). Settings: hLULL1 lysate binding, 635 nm fluorescence, higher = more signal.
Chain of Torsin-1A-interacting protein 2 (Homo sapiens) (Q8NFQ8 whole entry, looked up): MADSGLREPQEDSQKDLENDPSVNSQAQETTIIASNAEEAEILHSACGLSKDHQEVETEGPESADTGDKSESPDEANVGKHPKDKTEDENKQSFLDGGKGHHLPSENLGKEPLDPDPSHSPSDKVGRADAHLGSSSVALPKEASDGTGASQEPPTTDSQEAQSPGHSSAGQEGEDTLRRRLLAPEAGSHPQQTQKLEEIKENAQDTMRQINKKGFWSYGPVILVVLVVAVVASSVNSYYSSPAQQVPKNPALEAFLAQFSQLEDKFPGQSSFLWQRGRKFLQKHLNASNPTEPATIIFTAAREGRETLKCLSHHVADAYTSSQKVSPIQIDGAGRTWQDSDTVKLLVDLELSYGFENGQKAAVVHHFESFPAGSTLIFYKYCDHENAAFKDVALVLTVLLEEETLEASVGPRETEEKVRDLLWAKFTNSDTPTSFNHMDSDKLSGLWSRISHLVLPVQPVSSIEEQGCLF

Compound | composite z-score
COCCOC(=O)N1C(=O)[C@@]2(c3cc(C#CCNC(N)=O)ccc31)[C@H](C(=O)NC[C@H](O)c1ccccc1)[C@H]1C(=O)O[C@H](c3ccccc3)[C@H](c3ccccc3)N1[C@@H]2c1ccc(OCCO)cc1 | 2.5
COC(=O)[C@@]1(Cc2ccc(F)cc2)[C@H]2c3cc(C(=O)N(C)C)n(CCn4cc([N+](=O)[O-])nc4C)c3C[C@H]2CN1C(=O)c1ccccc1 | 2.87
CN(C)CCCCNC(=O)[C@H]1C[C@H]2C(=O)N[C@@H](Cc3ccccc3)C(=O)N2[C@H]1c1cccc(OCCO)c1 | 0.33
CCCCN1CC=CC23O[C@@H]4/C=C\CCC(C)OC(=O)C4[C@H]2C(=O)N(C(C)CO)[C@@H]3C1=O (stereo not given in full) | -1.13
CCCCC(=C=CC[C@@H](O)c1cccc(OCCO)c1)CCO | 0.111
CN1C=C(C(=O)OCCS(C)(=O)=O)C(C(=O)OCCS(C)(=O)=O)=CC(CCCO)=CC1c1ccc(CN2CCCC2)cc1 (stereo not given) | 3.06
C#CCN(C/C=C/c1ccccc1)[C@H](CO[Si](C)(C)C(C)(C)C)c1ccccc1 | 0.433
O=C1O[C@H](c2ccccc2)[C@H](c2ccccc2)N2[C@H]1[C@@H](C(=O)N1CCN(c3ncccn3)CC1)[C@]1(C(=O)Nc3ccccc31)[C@H]2c1ccc(O)cc1 | 3.06
[N-]=[N+]=NCc1ccccc1[C@@H]1OC(c2ccc(OCCCO)cc2)=N[C@]1(Cc1ccccc1)C(=O)NCc1ccccc1 | 3.12
C=CCOC(=O)[C@H]1[C@@H]2C(=O)O[C@@H](c3ccccc3)[C@@H](c3ccccc3)N2[C@@H](c2ccc(OCCOC(=O)[C@@H]3C[C@@H]4C(=O)N[C@@H](CC(C)C)C(=O)N4[C@@H]3c3ccc(O)cc3)cc2)[C@]12C(=O)Nc1ccc(I)cc12 | 2.44
CC(C)CNC(=O)[C@@]1(C)c2ccccc2C(=O)N(Cc2cc(F)cc(C(F)(F)F)c2)[C@H]1c1ccc(CO)cc1 | 2.6
NCCCC[C@@H]1NC(=O)[C@H]2C[C@@H](C(=O)O)[C@@H](c3cccc(OCCO)c3)N2C1=O | 3.33
CC(C)C[C@@H]1NC(=O)[C@H]2C[C@@H](C(=O)NCCCCCNC(=O)CS)[C@@H](c3ccc(O)cc3)N2C1=O | 2.11
CO[C@H]1O[C@H](CO)[C@@H](OC(=O)Nc2ccccc2)[C@@H]2OC(=O)[C@H](Cc3ccccc3)C/C=C/C[C@@H](Cc3ccccc3)C(=O)O[C@@H]12 | 2.58
CC(C)CNC(=O)[C@@H]1c2ccccc2C(=O)N(Cc2ccccc2Cl)[C@H]1c1ccc(CO)cc1 | 3.09
CCc1cccc(NC(=O)O[C@H]2[C@H](OC(=O)Nc3ccc4c(c3)OCO4)[C@H](OC(=O)Nc3ccc4c(c3)OCO4)[C@@H](OC)O[C@@H]2CO)c1 | 3.05
CCN(CC)c1ccc(N2CC=CC34O[C@@H]5C=CCOC(=O)[C@@H]5[C@H]3C(=O)N(CCCO)[C@@H]4C2=O)cc1 (stereo not given in full) | 1.57
C=C(CCCC)/C(=C/C[C@H](OC(C)=O)c1cccc(OCCO)c1)c1cc(C(=O)OC)ccc1OC | 0.628

Compound | composite z-score
C=C(COC)/C(=C/C[C@H](OC(=O)c1ccncc1)c1ccc(OCCO)cc1)c1cc(C(=O)OC)ccc1OC | 2.28
NC(=O)NCC#Cc1ccc2c(c1)[C@]1(C(=O)N2)[C@H](C(=O)Nc2nc3ccccc3s2)[C@H]2C(=O)O[C@H](c3ccccc3)[C@H](c3ccccc3)N2[C@@H]1c1ccc(OCCO)cc1 | 0.963
C=CCNC(=O)[C@H]1[C@@H]2C(=O)O[C@@H](c3ccccc3)[C@@H](c3ccccc3)N2[C@@H](c2ccc(O)cc2)[C@]12C(=O)Nc1ccc(C#CC3=CCCCC3)cc12 | 1.54
C=CCC(OC(C)=O)[C@@H]1[C@@H](N(Cc2cccc3ccccc23)C(=O)c2ccc(-c3ccccc3)cc2)c2cc(OCCCO)ccc2N1C(=O)c1ccc2ccccc2n1 (stereo not given in full) | 1.01
O=C1c2ccccc2[C@](Cc2ccccc2I)(C(=O)O)[C@H](c2ccc(CO)cc2)N1Cc1ccccc1 | 2.5
CC(C)[C@@H](C(=O)O)n1cc(-c2ccccc2)nn1 | 1.19
C/C=C/CN(C(=O)C#Cc1ccccc1)[C@H](CO[Si](C)(C)C(C)(C)C)c1ccccc1 | 0.571
COCCOC(=O)N1C(=O)[C@@]2(c3cc(C#CCCO)ccc31)[C@H](c1ccc(O)cc1)N1[C@H](c3ccccc3)[C@H](c3ccccc3)OC(=O)[C@H]1[C@@H]2C(=O)N1CCc2cc(OC)c(OC)cc2C1 | 2.45
Cc1ccc(S[C@]2(C(=O)NC3CC3)CC(=O)N(Cc3cc(C(F)(F)F)cc(C(F)(F)F)c3)[C@@H]2c2ccc(CO)cc2I)cc1 | 2.2
C[N+](C)(C)CCCC[C@@H]1NC(=O)[C@H]2C[C@@H](C(=O)NCCCCCNC(=O)CS)[C@@H](c3ccc(O)cc3)N2C1=O | 1.91
CC[C@H](C)C(=O)O[C@H]1CC[C@]2(C)C3=C(CCC2C1(C)C)[C@]1(C)CC[C@H]([C@H](C)CCCC(C)C)[C@@]1(C)CC3 (stereo not given in full) | 0.125
COCCOC(=O)N1C(=O)[C@@]2(c3cc(C#CCC(C(=O)OC)C(=O)OC)ccc31)[C@H](C(=O)N1CCCCCCC1)[C@H]1C(=O)O[C@H](c3ccccc3)[C@H](c3ccccc3)N1[C@@H]2c1ccccc1OCCO | 2.88
C=CCOC(=O)[C@H]1[C@@H]2C(=O)O[C@@H](c3ccccc3)[C@@H](c3ccccc3)N2[C@@H](c2ccc(OCCOC(=O)[C@H]3C[C@H]4C(=O)NCC(=O)N4[C@H]3c3ccc(O)cc3)cc2)[C@]12C(=O)Nc1ccc(I)cc12 | 0.871
CC#CCO[Si](C#CCCCCCC)(C(C)C)C(C)C | 0.373
CC(c1ccccc1)C(O)C1C=CC2C(=O)N(c3ccccc3)C(=O)C2N1Nc1ccc(C#N)cc1 (stereo not given) | 3.88
O=C1c2ccccc2[C@@]2(Cc3ccccc3N(Cc3ccccc3)C2=O)[C@H](c2ccc(CO)cc2)N1Cc1ccccc1 | 0.118
CC(C)CNC(=O)[C@@H]1c2ccccc2C(=O)N(CC23CC4CC(CC(C4)C2)C3)[C@H]1c1ccc(CO)cc1 | 2.69
